From article PMC7862700, “An all-to-all approach to the identification of sequence-specific readers for epigenetic DNA modifications on cytosine”

Legend:
Experiment in all cases: DAPPL (digital affinity profiling via proximity ligation, sequencing); 10 mM Tris-HCl pH 7.5, 50 mM NaCl, 1 mM DTT, 4% glycerol, room temperature, 30 min; GST-TFs on glutathione beads, 16-mer random dsDNA library, 0.1% formaldehyde crosslink after washing; high values mean tight binding
[1] = biological target: T1, FLI1 (Homo sapiens, UniProt Q01543 1-452); details: protein: recombinant; tags: N-terminal GST; dsDNA, one strand shown
T1 sequence: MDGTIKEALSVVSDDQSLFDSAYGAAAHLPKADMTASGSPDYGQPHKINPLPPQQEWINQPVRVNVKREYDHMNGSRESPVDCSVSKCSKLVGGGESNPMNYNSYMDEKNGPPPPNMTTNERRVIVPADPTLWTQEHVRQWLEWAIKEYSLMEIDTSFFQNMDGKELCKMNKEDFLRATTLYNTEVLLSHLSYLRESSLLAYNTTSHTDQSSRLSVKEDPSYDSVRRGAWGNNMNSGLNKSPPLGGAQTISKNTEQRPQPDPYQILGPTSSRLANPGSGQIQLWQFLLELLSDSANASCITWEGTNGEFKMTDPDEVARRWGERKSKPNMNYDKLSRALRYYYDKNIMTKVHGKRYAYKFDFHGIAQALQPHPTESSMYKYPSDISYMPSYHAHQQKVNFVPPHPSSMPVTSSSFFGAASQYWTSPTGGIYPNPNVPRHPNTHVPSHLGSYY
Procedure, shortened: (§1)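 Human transcription factors fused to GST were expressed in yeast, captured on glutathione beads, given DNA barcodes and pooled with a GST-only negative control. Pools were incubated with 200 nmole of a 16-mer random double-stranded DNA library in Tris/NaCl/DTT/glycerol buffer at room temperature for 30 min. They were then washed, crosslinked with 0.1% formaldehyde, proximity-ligated (BsaI/T4 ligase, 1 h, 37 °C), PCR-amplified and sequenced on an Illumina NextSeq500. Binding signal is each 6-mer's read frequency for a factor divided by its frequency for the GST control.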

[2] = biological target: T2, ELK1 (Homo sapiens, UniProt P19419 1-428); details: protein: recombinant; tags: N-terminal GST; dsDNA, one strand shown
T2 sequence: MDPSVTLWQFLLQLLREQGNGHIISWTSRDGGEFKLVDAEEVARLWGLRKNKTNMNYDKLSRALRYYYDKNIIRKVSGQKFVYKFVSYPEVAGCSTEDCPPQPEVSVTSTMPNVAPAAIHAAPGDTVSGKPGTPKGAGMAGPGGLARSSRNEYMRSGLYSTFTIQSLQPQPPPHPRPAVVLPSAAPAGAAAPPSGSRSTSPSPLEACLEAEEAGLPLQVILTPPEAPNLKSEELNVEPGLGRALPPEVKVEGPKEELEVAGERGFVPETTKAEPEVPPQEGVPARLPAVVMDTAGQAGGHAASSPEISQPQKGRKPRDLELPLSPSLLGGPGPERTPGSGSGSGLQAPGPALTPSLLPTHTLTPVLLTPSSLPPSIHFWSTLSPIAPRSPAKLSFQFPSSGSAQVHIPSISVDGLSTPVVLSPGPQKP
Procedure, shortened: as §1

[3] = biological target: T3, GABPA (Homo sapiens, UniProt Q06546 1-454); details: protein: recombinant; tags: N-terminal GST; dsDNA, one strand shown
T3 sequence: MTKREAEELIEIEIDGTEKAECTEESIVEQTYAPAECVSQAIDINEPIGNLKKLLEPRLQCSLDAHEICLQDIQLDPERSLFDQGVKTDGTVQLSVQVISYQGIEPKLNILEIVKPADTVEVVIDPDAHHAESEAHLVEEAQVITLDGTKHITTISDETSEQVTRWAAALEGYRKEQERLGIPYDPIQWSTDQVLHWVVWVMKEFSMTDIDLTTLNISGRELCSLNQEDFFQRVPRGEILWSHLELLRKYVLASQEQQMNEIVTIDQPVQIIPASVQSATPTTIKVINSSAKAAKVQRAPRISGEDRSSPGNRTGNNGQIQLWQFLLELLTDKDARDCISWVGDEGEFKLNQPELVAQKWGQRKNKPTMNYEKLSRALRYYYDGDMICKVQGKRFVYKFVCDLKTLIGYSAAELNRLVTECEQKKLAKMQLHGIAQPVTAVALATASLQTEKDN
Procedure, shortened: as §1

[4] = biological target: T4, ERG (Homo sapiens, UniProt P11308 1-479); details: protein: recombinant; tags: N-terminal GST; dsDNA, one strand shown
T4 sequence: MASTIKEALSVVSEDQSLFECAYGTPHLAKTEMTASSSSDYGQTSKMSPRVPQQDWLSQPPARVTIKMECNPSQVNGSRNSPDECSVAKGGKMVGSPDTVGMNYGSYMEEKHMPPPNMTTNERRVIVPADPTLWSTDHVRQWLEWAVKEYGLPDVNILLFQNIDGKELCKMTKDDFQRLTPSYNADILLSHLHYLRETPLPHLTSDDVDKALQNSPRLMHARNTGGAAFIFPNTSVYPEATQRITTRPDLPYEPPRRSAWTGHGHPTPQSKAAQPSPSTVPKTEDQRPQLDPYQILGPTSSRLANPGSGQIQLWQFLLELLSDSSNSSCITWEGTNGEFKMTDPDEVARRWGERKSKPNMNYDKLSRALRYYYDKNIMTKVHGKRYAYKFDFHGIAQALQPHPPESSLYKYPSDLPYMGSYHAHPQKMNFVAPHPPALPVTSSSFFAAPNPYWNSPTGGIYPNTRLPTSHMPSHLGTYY
Procedure, shortened: as §1

[5] = biological target: ELF1 (Homo sapiens, UniProt P32519 1-619); details: protein: recombinant; tags: N-terminal GST; dsDNA, one strand shown
Procedure, shortened: as §1

[6] = biological target: T5, EHF (Homo sapiens, UniProt Q9NZC4 1-300); details: protein: recombinant; tags: N-terminal GST; dsDNA, one strand shown
T5 sequence: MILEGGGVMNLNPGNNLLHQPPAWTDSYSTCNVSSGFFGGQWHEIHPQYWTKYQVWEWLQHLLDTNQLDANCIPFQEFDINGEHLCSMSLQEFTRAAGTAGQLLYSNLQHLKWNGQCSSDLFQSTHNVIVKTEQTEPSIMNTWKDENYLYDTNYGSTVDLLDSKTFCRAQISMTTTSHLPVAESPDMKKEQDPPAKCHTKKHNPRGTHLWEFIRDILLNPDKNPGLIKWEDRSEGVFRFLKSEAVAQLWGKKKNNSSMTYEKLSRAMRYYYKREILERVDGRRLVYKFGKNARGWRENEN
Procedure, shortened: as §1

[7] = biological target: SPI1 (Homo sapiens, UniProt P17947 1-270); details: protein: recombinant; tags: N-terminal GST; dsDNA, one strand shown
Procedure, shortened: as §1

[8] = biological target: SPIB (Homo sapiens, UniProt Q01892 1-262); details: protein: recombinant; tags: N-terminal GST; dsDNA, one strand shown
Procedure, shortened: as §1

[9] = biological target: T6, ELK3 (Homo sapiens, UniProt P41970 1-407); details: protein: recombinant; tags: N-terminal GST; dsDNA, one strand shown
T6 sequence: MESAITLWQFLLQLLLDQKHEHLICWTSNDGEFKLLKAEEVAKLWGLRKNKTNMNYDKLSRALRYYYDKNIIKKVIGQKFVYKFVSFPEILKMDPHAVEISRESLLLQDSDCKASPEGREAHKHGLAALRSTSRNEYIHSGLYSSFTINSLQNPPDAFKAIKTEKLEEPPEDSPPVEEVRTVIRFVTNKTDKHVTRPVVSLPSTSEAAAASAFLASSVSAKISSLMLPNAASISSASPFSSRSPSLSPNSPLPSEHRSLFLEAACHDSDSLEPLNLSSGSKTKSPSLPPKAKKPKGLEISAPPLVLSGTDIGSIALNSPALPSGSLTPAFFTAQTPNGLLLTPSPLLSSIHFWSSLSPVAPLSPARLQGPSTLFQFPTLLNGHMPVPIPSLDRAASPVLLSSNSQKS
Procedure, shortened: as §1

[10] = biological target: T7, FEV (Homo sapiens, UniProt Q99581 1-238); details: protein: recombinant; tags: N-terminal GST; dsDNA, one strand shown
T7 sequence: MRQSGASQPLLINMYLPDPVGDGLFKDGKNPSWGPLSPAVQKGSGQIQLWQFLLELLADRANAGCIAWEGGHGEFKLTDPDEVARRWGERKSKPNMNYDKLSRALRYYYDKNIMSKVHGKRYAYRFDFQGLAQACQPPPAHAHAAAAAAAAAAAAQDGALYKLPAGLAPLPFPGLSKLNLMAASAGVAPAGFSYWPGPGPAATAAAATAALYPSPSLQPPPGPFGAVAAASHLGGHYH
Procedure, shortened: as §1

[11] = biological target: ETV5 (Homo sapiens, UniProt P41161 1-510); details: protein: recombinant; tags: N-terminal GST; dsDNA, one strand shown
Procedure, shortened: as §1

[12] = biological target: HSF1 (Homo sapiens, UniProt Q00613 1-529); details: protein: recombinant; tags: N-terminal GST; chain copies: 3; dsDNA, one strand shown
Procedure, shortened: as §1

[13] = biological target: T8, SPIC (Homo sapiens, UniProt Q8N5J4 1-248); details: protein: recombinant; tags: N-terminal GST; dsDNA, one strand shown
T8 sequence: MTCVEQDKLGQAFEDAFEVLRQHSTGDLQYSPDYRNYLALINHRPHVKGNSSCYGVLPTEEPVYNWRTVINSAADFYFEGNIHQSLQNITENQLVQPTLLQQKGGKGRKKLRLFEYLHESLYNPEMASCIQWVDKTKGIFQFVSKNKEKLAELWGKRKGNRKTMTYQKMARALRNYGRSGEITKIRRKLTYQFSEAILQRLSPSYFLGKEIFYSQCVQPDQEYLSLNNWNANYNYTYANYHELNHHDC
Procedure, shortened: as §1

[14] = biological target: ELF4 (Homo sapiens, UniProt Q99607 1-663); details: protein: recombinant; tags: N-terminal GST; dsDNA, one strand shown
Procedure, shortened: as §1

[15] = biological target: T9, ELK4 (Homo sapiens, UniProt P28324-2 1-405); details: protein: recombinant; tags: N-terminal GST; dsDNA, one strand shown
T9 sequence: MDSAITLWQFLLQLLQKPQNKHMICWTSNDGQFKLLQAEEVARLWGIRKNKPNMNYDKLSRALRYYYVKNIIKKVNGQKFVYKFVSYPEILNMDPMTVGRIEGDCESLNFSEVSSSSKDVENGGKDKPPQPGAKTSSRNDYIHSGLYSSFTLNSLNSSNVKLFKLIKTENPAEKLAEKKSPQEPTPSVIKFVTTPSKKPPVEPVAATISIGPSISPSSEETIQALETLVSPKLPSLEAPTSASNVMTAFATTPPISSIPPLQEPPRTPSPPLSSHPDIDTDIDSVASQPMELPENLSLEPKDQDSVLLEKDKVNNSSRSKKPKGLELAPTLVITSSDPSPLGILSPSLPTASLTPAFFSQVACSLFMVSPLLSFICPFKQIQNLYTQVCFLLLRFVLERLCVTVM
Procedure, shortened: as §1

[16] = biological target: T10, ETV2 (Homo sapiens, UniProt O00321 1-342); details: protein: recombinant; tags: N-terminal GST; dsDNA, one strand shown
T10 sequence: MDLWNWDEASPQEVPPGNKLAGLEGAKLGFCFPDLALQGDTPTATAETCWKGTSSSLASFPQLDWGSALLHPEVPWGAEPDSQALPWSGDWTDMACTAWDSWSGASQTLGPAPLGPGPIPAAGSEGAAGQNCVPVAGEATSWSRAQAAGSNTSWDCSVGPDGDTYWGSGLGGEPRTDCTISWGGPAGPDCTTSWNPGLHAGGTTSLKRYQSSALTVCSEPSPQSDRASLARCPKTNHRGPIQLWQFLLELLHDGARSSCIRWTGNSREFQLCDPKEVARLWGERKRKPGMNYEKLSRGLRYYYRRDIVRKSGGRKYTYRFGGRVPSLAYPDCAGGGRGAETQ
Procedure, shortened: as §1

[17] = biological target: T11, ELF3 (Homo sapiens, UniProt P78545 1-371); details: protein: recombinant; tags: N-terminal GST; dsDNA, one strand shown
T11 sequence: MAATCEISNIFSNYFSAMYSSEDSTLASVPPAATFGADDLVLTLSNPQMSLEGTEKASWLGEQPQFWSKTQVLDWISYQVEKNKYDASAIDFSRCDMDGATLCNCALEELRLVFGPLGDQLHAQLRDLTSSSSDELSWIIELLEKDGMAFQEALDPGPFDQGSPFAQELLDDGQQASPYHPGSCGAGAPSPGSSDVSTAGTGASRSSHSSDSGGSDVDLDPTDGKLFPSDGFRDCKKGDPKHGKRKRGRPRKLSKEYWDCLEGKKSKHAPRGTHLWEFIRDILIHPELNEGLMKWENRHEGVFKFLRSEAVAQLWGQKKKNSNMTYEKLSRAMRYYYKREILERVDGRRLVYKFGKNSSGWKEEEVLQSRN
Procedure, shortened: as §1

[18] = biological target: CRX (Homo sapiens, UniProt O43186 1-299); details: protein: recombinant; tags: N-terminal GST; dsDNA, one strand shown
Procedure, shortened: as §1

[19] = biological target: ETV1 (Homo sapiens, UniProt P50549 1-477); details: protein: recombinant; tags: N-terminal GST; dsDNA, one strand shown
Procedure, shortened: as §1

Sequence of ELF4 (Q99607 whole entry): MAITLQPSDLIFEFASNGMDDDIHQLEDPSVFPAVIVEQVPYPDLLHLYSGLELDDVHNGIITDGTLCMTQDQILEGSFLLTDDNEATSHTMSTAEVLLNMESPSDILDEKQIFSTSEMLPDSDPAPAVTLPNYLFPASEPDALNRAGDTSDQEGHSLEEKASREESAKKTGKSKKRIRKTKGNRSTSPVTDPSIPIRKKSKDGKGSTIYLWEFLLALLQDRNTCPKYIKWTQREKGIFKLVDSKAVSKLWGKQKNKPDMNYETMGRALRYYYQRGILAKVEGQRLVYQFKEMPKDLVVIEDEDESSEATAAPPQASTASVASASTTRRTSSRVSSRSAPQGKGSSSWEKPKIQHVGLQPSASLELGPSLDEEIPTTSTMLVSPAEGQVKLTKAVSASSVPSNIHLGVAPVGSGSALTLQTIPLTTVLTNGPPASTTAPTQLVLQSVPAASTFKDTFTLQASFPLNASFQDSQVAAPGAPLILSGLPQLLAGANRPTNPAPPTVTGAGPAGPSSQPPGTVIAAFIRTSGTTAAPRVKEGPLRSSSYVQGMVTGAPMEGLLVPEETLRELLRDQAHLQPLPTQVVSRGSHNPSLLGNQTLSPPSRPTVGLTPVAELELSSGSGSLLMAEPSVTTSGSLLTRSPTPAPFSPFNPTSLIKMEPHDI
Sequence of ELF1 (P32519 whole entry): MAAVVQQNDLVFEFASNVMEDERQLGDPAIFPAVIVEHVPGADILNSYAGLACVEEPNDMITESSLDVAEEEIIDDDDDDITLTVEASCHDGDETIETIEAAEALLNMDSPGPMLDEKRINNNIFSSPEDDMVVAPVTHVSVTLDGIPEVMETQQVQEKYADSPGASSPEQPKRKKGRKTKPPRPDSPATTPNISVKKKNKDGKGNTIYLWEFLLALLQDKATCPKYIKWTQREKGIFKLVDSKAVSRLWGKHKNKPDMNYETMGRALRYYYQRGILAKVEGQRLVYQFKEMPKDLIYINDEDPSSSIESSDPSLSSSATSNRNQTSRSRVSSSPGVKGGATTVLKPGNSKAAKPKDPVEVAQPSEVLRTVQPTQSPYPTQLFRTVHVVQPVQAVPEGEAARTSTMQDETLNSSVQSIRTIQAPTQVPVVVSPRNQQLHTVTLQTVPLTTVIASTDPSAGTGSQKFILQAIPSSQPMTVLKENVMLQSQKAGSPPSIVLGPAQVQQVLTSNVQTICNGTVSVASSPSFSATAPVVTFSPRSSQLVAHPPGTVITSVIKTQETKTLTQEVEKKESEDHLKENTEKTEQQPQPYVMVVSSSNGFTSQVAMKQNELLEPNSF
Sequence of ETV5 (P41161 whole entry): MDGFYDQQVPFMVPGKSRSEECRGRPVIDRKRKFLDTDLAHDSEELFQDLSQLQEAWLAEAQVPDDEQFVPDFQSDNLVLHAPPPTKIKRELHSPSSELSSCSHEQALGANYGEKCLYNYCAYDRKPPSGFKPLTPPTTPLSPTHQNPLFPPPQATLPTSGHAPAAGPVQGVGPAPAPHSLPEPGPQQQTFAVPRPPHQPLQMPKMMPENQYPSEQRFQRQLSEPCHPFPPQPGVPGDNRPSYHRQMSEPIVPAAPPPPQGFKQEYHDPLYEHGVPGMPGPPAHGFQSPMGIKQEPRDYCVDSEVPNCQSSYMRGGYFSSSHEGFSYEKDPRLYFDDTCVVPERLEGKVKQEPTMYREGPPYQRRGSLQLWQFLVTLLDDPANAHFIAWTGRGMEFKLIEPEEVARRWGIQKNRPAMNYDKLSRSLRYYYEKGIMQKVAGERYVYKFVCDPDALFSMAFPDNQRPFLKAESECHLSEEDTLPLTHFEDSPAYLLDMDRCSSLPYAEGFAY
Sequence of SPIB (Q01892 whole entry): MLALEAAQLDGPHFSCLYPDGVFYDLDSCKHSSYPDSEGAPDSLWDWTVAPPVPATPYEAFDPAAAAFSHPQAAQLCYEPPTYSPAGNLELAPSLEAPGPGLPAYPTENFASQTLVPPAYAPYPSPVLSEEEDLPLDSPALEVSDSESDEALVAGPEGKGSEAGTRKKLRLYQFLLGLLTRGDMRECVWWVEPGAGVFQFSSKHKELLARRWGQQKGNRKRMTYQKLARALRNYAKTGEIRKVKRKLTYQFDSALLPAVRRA
Sequence of HSF1 (Q00613 whole entry): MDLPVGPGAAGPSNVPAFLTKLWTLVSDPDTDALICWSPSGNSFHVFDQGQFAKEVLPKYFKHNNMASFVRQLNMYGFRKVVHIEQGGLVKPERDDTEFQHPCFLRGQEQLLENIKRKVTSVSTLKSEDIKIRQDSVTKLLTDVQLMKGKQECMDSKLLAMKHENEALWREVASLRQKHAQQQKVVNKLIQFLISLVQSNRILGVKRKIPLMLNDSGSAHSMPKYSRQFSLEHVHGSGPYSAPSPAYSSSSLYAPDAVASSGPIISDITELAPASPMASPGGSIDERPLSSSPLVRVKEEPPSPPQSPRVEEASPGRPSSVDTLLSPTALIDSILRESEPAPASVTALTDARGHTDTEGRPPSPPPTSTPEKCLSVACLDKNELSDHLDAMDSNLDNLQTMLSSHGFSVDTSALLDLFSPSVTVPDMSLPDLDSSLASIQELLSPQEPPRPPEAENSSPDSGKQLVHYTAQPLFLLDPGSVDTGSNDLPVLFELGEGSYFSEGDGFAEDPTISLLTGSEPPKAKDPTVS
Sequence of CRX (O43186 whole entry): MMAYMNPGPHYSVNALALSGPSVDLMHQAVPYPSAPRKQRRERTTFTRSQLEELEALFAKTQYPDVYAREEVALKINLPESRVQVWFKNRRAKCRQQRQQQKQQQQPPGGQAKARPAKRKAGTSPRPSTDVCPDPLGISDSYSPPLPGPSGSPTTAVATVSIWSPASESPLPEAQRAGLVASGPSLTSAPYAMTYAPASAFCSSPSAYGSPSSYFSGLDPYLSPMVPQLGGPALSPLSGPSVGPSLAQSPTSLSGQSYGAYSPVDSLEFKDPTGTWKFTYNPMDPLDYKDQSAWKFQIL
Sequence of ETV1 (P50549 whole entry): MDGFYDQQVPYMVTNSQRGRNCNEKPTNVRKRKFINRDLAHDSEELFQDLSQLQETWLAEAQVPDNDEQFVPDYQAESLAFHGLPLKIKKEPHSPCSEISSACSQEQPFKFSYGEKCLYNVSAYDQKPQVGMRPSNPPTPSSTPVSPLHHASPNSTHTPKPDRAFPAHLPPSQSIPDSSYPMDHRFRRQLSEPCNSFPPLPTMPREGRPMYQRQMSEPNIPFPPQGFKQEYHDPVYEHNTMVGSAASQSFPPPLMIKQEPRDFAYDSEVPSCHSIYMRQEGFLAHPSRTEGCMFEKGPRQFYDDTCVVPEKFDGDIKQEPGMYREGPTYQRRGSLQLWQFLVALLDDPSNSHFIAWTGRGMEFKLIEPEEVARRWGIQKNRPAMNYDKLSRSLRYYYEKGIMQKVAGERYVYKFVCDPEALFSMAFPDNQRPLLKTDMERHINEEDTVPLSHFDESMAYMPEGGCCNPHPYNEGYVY

With TTGAAT the binding signal [1] was 1.11 fold enrichment (6-mer frequency, TF over GST control), the binding signal [2] was 1.08 fold enrichment (6-mer frequency, TF over GST control) and the binding signal [3] was 1.15 fold enrichment (6-mer frequency, TF over GST control). For the same sequence, the binding signal [4] was 1.1 fold enrichment (6-mer frequency, TF over GST control), the binding signal [5] was 1.12 fold enrichment (6-mer frequency, TF over GST control) and the binding signal [6] was 1.11 fold enrichment (6-mer frequency, TF over GST control). The binding signal [7] was 1.12 fold enrichment (6-mer frequency, TF over GST control), the binding signal [8] was 1.03 fold enrichment (6-mer frequency, TF over GST control) and the binding signal [9] was 1.04 fold enrichment (6-mer frequency, TF over GST control). The binding signal [10] was 1.03 fold enrichment (6-mer frequency, TF over GST control), the binding signal [11] was 1.07 fold enrichment (6-mer frequency, TF over GST control) and the binding signal [12] was 1.09 fold enrichment (6-mer frequency, TF over GST control). The binding signal [13] was 1.16 fold enrichment (6-mer frequency, TF over GST control), the binding signal [14] was 1.12 fold enrichment (6-mer frequency, TF over GST control) and the binding signal [15] was 1.05 fold enrichment (6-mer frequency, TF over GST control). The binding signal [16] was 1.04 fold enrichment (6-mer frequency, TF over GST control), the binding signal [17] was 1.1 fold enrichment (6-mer frequency, TF over GST control) and the binding signal [18] was 1.17 fold enrichment (6-mer frequency, TF over GST control). For the same sequence, the binding signal [19] was 1.11 fold enrichment (6-mer frequency, TF over GST control).
